The nature of test [1]: Cytometric Cell-Based qHTS for Inhibitors of the mTORC1 Signaling Pathway in MEF (Tsc2-/-, p53-/-) Cells (AID 2660).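 Also: percent of cells above a phospho-rpS6 to PI ratio cutoff in each well; series mostly up to about 38 µM.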 In outline:
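Cells are plated, treated with compound for 24 hrs at 37 degree Celsius, then fixed, blocked and immunostained for phospho-rpS6 Ser235/236. Propidium iodide counterstain follows. Per-well % positive cells is derived from the PI-normalized phospho-S6 signal.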
A general note: Quantitative high-throughput screening tests each substance at several concentrations.

Test [2] can be described thus: High Content Imaging Cell-Based qHTS for Inhibitors of the mTORC1 Signaling Pathway in MEF (Tsc2-/-, p53-/-) Cells (AID 2666). The essentials: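 Phospho-rpS6 (Ser235/236) immunofluorescence, normalized and scored as % positive cells using rapamycin and DMSO controls, was read in empty-vector Tsc2-/-, p53-/- MEFs after 24 h compound exposure at 37 C; propidium iodide counted cells.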

Test [3] in a line: High Content Imaging Cell-Based qHTS for Inhibitors of the mTORC1 Signaling Pathway in MEF Cells (AID 2667).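 Also: Tsc2-/- p53-/- MEFs stably re-expressing wild-type Tsc2 exposed 24 h; series mostly up to about 38 µM.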 In outline:
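WT MEFs (Tsc2-/-, p53-/- re-expressing Tsc2), in DMEM + 10% FBS, were treated with compound for 24 h at 37 C. Cells were then fixed and stained for phospho-rpS6 Ser235/236 with propidium iodide as cell count. Values are % positive cells, with thresholds set against rapamycin-treated cells.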

A short description of test [4]: Cytometry Cell-Based qHTS for Inhibitors of the mTORC1 Signaling Pathway in MEF cells (AID 2668).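 Also: Tsc2-/- p53-/- mouse embryonic fibroblasts stably re-expressing wild-type Tsc2; percent cells positive for phospho-rpS6 Ser235/236 relative to propidium iodide stain; series mostly up to about 38 µM.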 The essentials:
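Read-out: phospho-rpS6 Ser235/236 immunofluorescence normalized to propidium iodide intensity, scored as % active cells against a rapamycin (7.5 nM) threshold. Cells: Tsc2-/-, p53-/- MEFs stably expressing WT Tsc2, compound-treated 24 hrs at 37 degree Celsius.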

The nature of test [5]: Validation screen for small molecules that induce DNA re-replication in MCF 10A normal breast cells (AID 463097). Also: nearly all actives have a fitted effect of over 60% in size. Also: potency is read from the fitted curve at half-maximal effect. The essentials: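 250 MCF 10A cells/well; compound pin-transferred; 48 hr, 37 C, 5% CO2; Hoechst 40 min; imaged 405/500-530 nm. Hits = more high-intensity nuclei.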
For test [6], the target named is Ubiquitin carboxyl-terminal hydrolase 2 (Homo sapiens) (UniProt O75604). Kind of test: qHTS Validation Assay for Inhibitors of Ubiquitin-specific Protease USP2a Using CHOP2 as the Reporter (AID 463106). The essentials: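 USP2 core (10 nM final) was preincubated with compound 30 min at RT in pH 8.0 Tris/CaCl2/beta-ME/CHAPS buffer. Ub-CHOP2 and reporter substrate (25 nM final each) were then added, with fluorescence (Ex 485/Em 531) read after 60 min. Data were normalized to NEM full inhibition and fitted to concentration-response curves.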

Test [7] concerns the target DNA polymerase III PolC-type (Bacillus subtilis (strain 168)) (UniProt P13267). Put plainly: qHTS Validation Assay for the Inhibitors of DNA Replication in Gram-Positive Bacteria (AID 485295).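 Also: reconstituted holoenzyme with PolC plus beta clamp SSB and primase; PicoGreen fluorescence of double-stranded DNA made on primed circular M13 template; series mostly up to about 57 µM.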 In outline: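 PicoGreen fluorescence (ex 480–485/em 535–540 nm) reports dsDNA synthesized on ssM13Gori template with dNTPs/NTPs. Enzyme: holoenzyme rebuilt from purified PolC, beta subunit, SSB and primase. Compound preincubated before substrate addition; RT throughout.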

The target in test [8] is Tumor susceptibility gene 101 protein (Homo sapiens) (UniProt Q99816). Put plainly: qHTS Validation Assay for Iinhibitors of HIV-1 Budding by Blocking the Interaction of PTAP/TSG101 (AID 485342; calls by dose curve). The essentials:
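FP read-out: FITC-PTAP peptide, 50 nM final, binding Tsg101 binding domain, 10 uM final; 20 min r.t.; 10 mM HEPES pH 7.5, 0.15 M NaCl, 0.01% Tween 20, 3 mM EDTA, 0.1 mM TCEP.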

The target in test [9] is DNA repair nuclease/redox regulator APEX1 (Homo sapiens) (UniProt P27695). Kind of test: Confirmation qHTS Assay for Inhibitors of the Human Apurinic/apyrimidinic Endonuclease 1 (APE1) (AID 2572).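 Also: fluorescence gain from purified APE1 cutting a TAMRA/BHQ-2 THF abasic duplex; nearly all actives have a fitted effect of over 30% in size.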 From the text:
The apurinic/apyrimidinic endonuclease APE1 is the primary mammalian enzyme responsible for the removal of abasic (or AP) sites in DNA and functions centrally in the base excision DNA repair (BER) pathway. […] Thus, targeting APE1 could improve the efficacy of current treatment paradigms by promoting selective sensitization or protection of diseased and normal cells, respectively.
Inhibition of APE1 activity was screened by utilizing double-stranded short substrate containing tetrahydrofuran (THF) abasic site labeled with rhodamine-type fluorophore (TAMRA) at the 5'-end and with non-fluorescent Black Hole Quencher-2 (BHQ-2) at the opposing 3'-end. An increase in the fluorescence intensity due to incision of the abasic site by APE1 was used to measure the enzyme activity.
Assay Provider: David M. Wilson, III, National Institute on Aging, NIH
Screening Center PI: Austin, C.P.
Screening Center: NIH Chemical Genomics Center [NCGC]
1. […]
Three uL of enzyme were dispensed to 1536-well Greiner black solid bottom plates. […] The plates were immediately transferred into ViewLux High-throughput CCD imager (Perkin-Elmer) in order to measure the reaction progress in kinetic mode (three reads every 60 seconds) using 525 nm excitation and 598 nm emission fluorescence protocol. The fluorescence intensity difference between the third and the first time points was used to compute reaction progress.

A short description of test [10]: qHTS Validation Assay to Find Inhibitors of Chronic Active B-Cell Receptor Signaling (AID 485345; active = well fitted curve in the direction sought with a large enough effect in the main read-out, with a control signal flat, not every such curve was filed as active). In outline: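 TMD8 ABC-DLBCL cells stably carrying doxycycline-inducible IkappaBalpha–green luciferase fusion plus unfused red luciferase; compounds 46 uM to 3 nM, 4 h at 37C with doxycycline. Corrected green/red luminescence ratio normalized to 10 uM MG-132 and basal cell wells; curves fitted.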

Inconclusive results are not listed. The list shows a part of the results. Active and inactive are the calls of the source. Unless noted, calls follow the shape of the dose curve; as a rule, active = well fitted curve in the direction sought with a large enough effect; inconclusive = small, poorly fitted or top-dose-only effect, or another doubt; inactive = no such curve, though single readings can be large; an effect the other way counts as inactive or inconclusive.

Sequence of DNA polymerase III PolC-type (Bacillus subtilis (strain 168)) (P13267 whole entry, looked up): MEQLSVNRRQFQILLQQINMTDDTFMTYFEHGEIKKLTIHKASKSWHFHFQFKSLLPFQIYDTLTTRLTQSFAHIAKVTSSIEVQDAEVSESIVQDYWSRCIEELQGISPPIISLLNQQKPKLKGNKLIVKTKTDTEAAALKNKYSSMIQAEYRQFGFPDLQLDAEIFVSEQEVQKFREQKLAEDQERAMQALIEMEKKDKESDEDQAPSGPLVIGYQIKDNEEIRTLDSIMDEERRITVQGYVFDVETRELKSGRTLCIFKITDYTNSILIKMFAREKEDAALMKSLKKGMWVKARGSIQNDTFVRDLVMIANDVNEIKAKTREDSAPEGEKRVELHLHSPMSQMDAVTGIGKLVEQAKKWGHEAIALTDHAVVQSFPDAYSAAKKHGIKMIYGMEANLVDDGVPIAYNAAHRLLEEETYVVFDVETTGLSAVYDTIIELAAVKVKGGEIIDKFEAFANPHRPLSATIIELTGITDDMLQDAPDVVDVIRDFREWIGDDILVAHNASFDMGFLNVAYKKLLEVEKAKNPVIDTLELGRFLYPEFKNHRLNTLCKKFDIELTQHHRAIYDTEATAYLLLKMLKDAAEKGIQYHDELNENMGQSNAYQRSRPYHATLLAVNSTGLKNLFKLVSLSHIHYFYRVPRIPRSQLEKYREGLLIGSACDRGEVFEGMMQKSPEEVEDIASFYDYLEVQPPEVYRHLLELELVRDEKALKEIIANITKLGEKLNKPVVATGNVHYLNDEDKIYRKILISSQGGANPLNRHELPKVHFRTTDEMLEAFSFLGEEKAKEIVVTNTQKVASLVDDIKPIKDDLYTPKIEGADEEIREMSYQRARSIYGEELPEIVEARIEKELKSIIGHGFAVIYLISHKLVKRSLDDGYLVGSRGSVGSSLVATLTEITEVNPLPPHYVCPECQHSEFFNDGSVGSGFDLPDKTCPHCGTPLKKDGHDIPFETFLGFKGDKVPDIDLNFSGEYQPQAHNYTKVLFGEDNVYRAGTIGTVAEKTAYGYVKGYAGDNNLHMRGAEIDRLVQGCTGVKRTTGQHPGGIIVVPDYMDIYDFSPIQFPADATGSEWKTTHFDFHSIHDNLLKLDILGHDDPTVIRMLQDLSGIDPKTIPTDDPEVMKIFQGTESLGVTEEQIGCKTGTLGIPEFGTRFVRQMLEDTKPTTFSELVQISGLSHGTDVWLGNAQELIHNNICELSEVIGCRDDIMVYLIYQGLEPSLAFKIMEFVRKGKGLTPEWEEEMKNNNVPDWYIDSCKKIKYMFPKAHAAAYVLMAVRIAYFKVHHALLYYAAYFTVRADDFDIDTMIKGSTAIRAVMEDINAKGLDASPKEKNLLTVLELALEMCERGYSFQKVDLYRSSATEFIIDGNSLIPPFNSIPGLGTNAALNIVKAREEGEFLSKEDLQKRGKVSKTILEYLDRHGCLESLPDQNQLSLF
Sequence of Ubiquitin carboxyl-terminal hydrolase 2 (Homo sapiens) (O75604 whole entry, looked up): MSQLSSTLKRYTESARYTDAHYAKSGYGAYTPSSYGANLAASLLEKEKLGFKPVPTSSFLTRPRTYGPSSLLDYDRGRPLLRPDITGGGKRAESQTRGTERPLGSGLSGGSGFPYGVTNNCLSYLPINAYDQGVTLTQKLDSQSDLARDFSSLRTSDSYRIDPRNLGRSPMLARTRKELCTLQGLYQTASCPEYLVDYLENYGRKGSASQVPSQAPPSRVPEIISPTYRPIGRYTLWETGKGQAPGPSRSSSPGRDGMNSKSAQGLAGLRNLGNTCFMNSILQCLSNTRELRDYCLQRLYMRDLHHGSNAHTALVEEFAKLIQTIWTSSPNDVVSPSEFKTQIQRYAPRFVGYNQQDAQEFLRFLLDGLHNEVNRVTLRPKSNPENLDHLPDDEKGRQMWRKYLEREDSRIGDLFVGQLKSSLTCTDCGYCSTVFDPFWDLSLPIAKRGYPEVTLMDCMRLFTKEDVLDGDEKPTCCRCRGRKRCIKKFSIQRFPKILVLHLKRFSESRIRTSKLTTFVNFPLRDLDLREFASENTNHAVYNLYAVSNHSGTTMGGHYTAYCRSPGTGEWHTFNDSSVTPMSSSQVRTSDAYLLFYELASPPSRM
Sequence of Tumor susceptibility gene 101 protein (Homo sapiens) (Q99816 whole entry, looked up, the tested form may be a part): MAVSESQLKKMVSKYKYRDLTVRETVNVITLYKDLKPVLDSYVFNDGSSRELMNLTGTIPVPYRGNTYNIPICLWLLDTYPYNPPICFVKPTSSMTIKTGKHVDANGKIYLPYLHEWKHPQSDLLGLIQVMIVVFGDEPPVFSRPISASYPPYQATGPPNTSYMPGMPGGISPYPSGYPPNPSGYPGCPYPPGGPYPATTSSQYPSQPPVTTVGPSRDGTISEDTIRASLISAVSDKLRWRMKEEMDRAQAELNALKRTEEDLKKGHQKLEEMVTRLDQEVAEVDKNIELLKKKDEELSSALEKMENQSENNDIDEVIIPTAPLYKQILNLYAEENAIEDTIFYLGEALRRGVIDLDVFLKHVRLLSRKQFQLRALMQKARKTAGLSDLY
Sequence of DNA repair nuclease/redox regulator APEX1 (Homo sapiens) (P27695 whole entry, looked up): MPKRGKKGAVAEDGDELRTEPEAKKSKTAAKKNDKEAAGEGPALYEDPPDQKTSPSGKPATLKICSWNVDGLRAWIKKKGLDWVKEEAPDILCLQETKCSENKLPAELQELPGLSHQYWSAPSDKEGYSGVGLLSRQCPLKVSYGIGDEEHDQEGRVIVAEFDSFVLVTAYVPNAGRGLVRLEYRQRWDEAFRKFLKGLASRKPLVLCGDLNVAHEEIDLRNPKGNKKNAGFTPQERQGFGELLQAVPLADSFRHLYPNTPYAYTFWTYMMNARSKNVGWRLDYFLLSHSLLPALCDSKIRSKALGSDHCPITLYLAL

Turning to `COc1cc(N)c(Cl)cc1C(=O)OCCN1CCCCC1`, the compound was classed as inactive in test [1] and in [8]. Moreover, the Potency entry in [2], in test [3], in test [4], in test [5], in test [6] and in test [7] was “inactive” throughout.
As for `CC(=O)C(C)=O`, the call in test [1] was inactive. For the same compound, the Potency entry in [2], in test [3], in [4], in [5], in [6] and in [7] was “inactive” throughout.
For `COc1cccc(OC)c1OCCNCC1CSc2ccccc2O1` (centres undefined), the call in [1] and in [8] was inactive. Further, the Potency entry in test [2], in test [3], in test [4], in test [5], in test [6] and in [7] was “inactive” throughout.
`NS(=O)(=O)c1cccc2c1c([N+](=O)[O-])cc1nc(O)c(O)nc12`: the outcome in test [1] and in [8] was inactive. The Potency entry in test [2], in [3], in test [4], in [5], in test [6] and in [7] was “inactive” in each case.
On to `CCCCC[C@H](CC(=O)NO)C(=O)N[C@H](C(=O)N1CCC[C@H]1CO)C(C)C`, for which the result in test [1] and in test [8] was inactive. In addition, the Potency entry in test [2], in [3], in test [4], in test [5], in [6] and in test [7] was “inactive” each time.
Consider `N#C/C(=C\c1ccc(O)c(O)c1)C(=O)NCCCNC(=O)/C(C#N)=C/c1ccc(O)c(O)c1`, for which the outcome in [1] was inactive. For the same compound, the Potency result in test [2], in [3], in test [4], in [5] and in test [6] was “inactive” in each case.
Regarding `O=C(O)C1=CCCNC1`, the call in test [1] and in test [8] was inactive. The Potency entry in test [2], in [3], in test [4], in test [5], in test [6] and in test [7] was “inactive” each time.
Consider `Nc1ccc(-c2ccc3ccccc3n2)cc1`, for which the result in test [1] and in test [8] was inactive. Besides, the Potency result in test [2], in [3], in test [4], in [6] and in [7] was “inactive” each time. In addition, the Potency in test [5] was 12.6 µM (active).
For `CCCn1c(=O)c2[nH]c(-c3ccc(S(=O)(=O)O)cc3)nc2n(CCC)c1=O`, the call in test [1] and in test [8] was inactive. Further, the Potency entry in test [2], in test [3], in test [4], in [5], in test [6] and in [7] was “inactive” throughout.
With `N[C@@H](Cc1ccc(F)cc1)C(=O)O`, the call in test [1] and in [8] was inactive. For the same compound, the Potency entry in test [2], in [3], in test [4], in test [5], in [6] and in test [7] was “inactive” throughout.
On to `O=C1C2C=CC=CC2=NC(=S)N1CCN1CCC(=C(c2ccc(F)cc2)c2ccc(F)cc2)CC1` (centres undefined), for which the call in test [1] and in [8] was inactive. The Potency entry in test [2], in test [3], in [4], in [6] and in test [7] was “inactive” each time. Further, the Potency in [5] was 7.08 µM (active).
As for `NC(N)=NC(N)=Nc1ccccc1`, the call in test [1] and in test [8] was inactive. In addition, the Potency entry in test [2], in test [3], in [4], in test [5], in test [6] and in test [7] was “inactive” each time.
As for `O=C(c1ccc2c(c1)OCCO2)N1CCCCC1`, the compound was called inactive in test [1] and in test [8]. Also, the Potency result in [2], in [3], in test [4], in [5], in [6] and in [7] was “inactive” in each case.
With `Nc1ncnc2c1ncn2C1CCCO1` (centres undefined), the compound was called inactive in [1] and in test [8]. Besides, the Potency result in test [2], in test [3], in test [4], in test [5], in test [6] and in test [7] was “inactive” in each case.
`NC1CCN(O)C1=O` (centres undefined): the call in [9], in test [1], in [8] and in test [10] was inactive. Moreover, the Potency result in [2], in test [3], in test [4], in [5], in [6] and in test [7] was “inactive” throughout.

(Values after PubChem BioAssay (NCATS).)
